Here are results for 16 molecules from PubChem BioAssay (NCI).

Among the test systems are NCI-H23 lung; NCI-H226 lung; HOP-62 NSCLC; NCI-H460 lung; HOP-92 NSCLC; A549/ATCC NSCLC; 786-0 renal; COLO 205 colon; NCI-H522 lung.
Common to all, as to experiment: NCI-60 one-dose screen, 48 h (100 = growth as untreated, 0 = no growth, -100 = all killed)
Common to all, as to details: 10 µM

This is part of a sample that, as a whole, favours compounds with a hit. Of some 83,000 tested, about 20% had one in any assay.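 48-hour exposure, single concentration, 96-well plates; percent growth endpoint where 0 means no net growth. Active: below 10.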 Values without a mark were called inactive. Active and inactive are the calls of the source.

Take `NS(=O)(=O)c1ccc(Br)cc1`: the growth in the experiment with NCI-H23 lung is 96%; with NCI-H226 lung, 110%; with HOP-62 NSCLC, 82.1%; in the experiment with NCI-H460 lung, 108%; in the experiment with HOP-92 NSCLC, 94%; in the experiment on A549/ATCC NSCLC it was 81.8%. Besides, the growth in the experiment on 786-0 renal was 89%; in the experiment on COLO 205 colon it was 98.5%.

Turning to `C#CC(C)(O)[C@@H]1C[C@H](CC(=O)O)C1(C)C` (some centres undefined), the growth in the experiment on NCI-H23 lung was 98%; with NCI-H226 lung, 111%; in the experiment on HOP-62 NSCLC, 112%; with NCI-H460 lung it was 116%; in the experiment on HOP-92 NSCLC, 114%; in the experiment on A549/ATCC NSCLC, 113%. Further, the growth in the experiment with 786-0 renal was 110%; in the experiment with COLO 205 colon, 122%.

Regarding `CC(=O)N[C@H](C(=O)N[C@@H](CCCNC(=N)N)C(=O)N[C@@H](CCCCN)C(=O)N[C@@H](CCCNC(=N)N)C(=O)N[C@]1(C)CCC/C=C\CCC[C@@](C)(C(=O)N[C@@H](CC(C)C)C(=O)N[C@@H](CC(C)C)C(=O)N[C@@H](CCC(N)=O)C(=O)N[C@@H](CCC(=O)O)C(=O)N[C@@H](CCCNC(=N)N)C(=O)N[C@@H](CCC(=O)O)C(=O)N[C@@H](CC(C)C)C(=O)N[C@H](C(=O)N[C@@H](CCC(=O)O)C(N)=O)C(C)C)NC(=O)[C@H](CCCNC(=N)N)NC(=O)[C@H](CC(C)C)NC1=O)C(C)C`, the growth in the experiment on NCI-H23 lung was 106%; in the experiment with NCI-H226 lung, 102%; in the experiment with HOP-62 NSCLC it was 109%; in the experiment with NCI-H460 lung it was 105%; with HOP-92 NSCLC, 115%; in the experiment with A549/ATCC NSCLC, 94.7%. Moreover, the growth was 98.1% with 786-0 renal and 102% in the experiment with COLO 205 colon.

`Cc1nn(-c2ccccc2)c2nc(Cl)c(C=O)c(-c3ccccc3)c12`: the growth is 80.6% with NCI-H23 lung; 93.3% with NCI-H226 lung; 115% in the experiment on HOP-62 NSCLC; 94% in the experiment with NCI-H460 lung; 65.7% with HOP-92 NSCLC; 78.3% in the experiment on A549/ATCC NSCLC. The growth in the experiment on 786-0 renal is 94.5%; with COLO 205 colon it was 121%.

`CN1CCN(CC(=O)Nc2cccc(-n3cc(-c4ccncc4)c(-c4ccc(Cl)c(O)c4)n3)c2)CC1`: the growth was 50.4% in the experiment on NCI-H23 lung; 74.3% in the experiment with NCI-H226 lung; 58.6% with HOP-62 NSCLC; 13.3% with NCI-H460 lung; 15.4% with HOP-92 NSCLC; 29.3% with A549/ATCC NSCLC. Moreover, the growth is 33.6% with 786-0 renal and 13.5% with COLO 205 colon.

Consider `CCN(CCCNc1cc2c(c(N)c1S(=O)(=O)O)C(=O)c1ccccc1C2=O)c1ccccc1`, for which the growth was 89.3% in the experiment on NCI-H23 lung; 84.4% in the experiment on NCI-H226 lung; 92.1% in the experiment with HOP-62 NSCLC; 102% in the experiment with NCI-H460 lung; 112% in the experiment with HOP-92 NSCLC; 104% in the experiment with A549/ATCC NSCLC. Further, the growth with 786-0 renal was 96.3%; in the experiment on COLO 205 colon, 109%.

Turning to `CCCCN1C(=O)CC(SC2CC(=O)N(CCCC)C2=O)C1=O` (centres undefined), the growth in the experiment with NCI-H23 lung was 97.9%; in the experiment on NCI-H226 lung it was 104%; in the experiment with HOP-62 NSCLC, 106%; in the experiment on NCI-H460 lung, 108%; with HOP-92 NSCLC, 97.8%; in the experiment on A549/ATCC NSCLC, 119%. For the same molecule, the growth in the experiment on 786-0 renal was 112%; in the experiment with COLO 205 colon it was 102%.

Consider `CN(C)c1ccc(/C=N/NC(=O)c2ccccc2Nc2cccc(C(F)(F)F)c2)cc1`, for which the growth in the experiment on NCI-H23 lung is 91.2%; in the experiment on NCI-H226 lung it was 101%; with HOP-62 NSCLC, 79.6%; with NCI-H460 lung, 96.3%; with HOP-92 NSCLC, 73%; with NCI-H522 lung it was 83.2%. Moreover, the growth in the experiment on 786-0 renal is 90.1%; with COLO 205 colon it was 111%.

In the case of `COc1cc(-c2nn(-c3cccc(NC(=O)CCNc4ccc(N5CCOCC5)cc4)c3)cc2-c2ccncc2)ccc1Cl`, the growth was 13.2% with NCI-H23 lung; 25.9% in the experiment on NCI-H226 lung; 27.1% in the experiment with HOP-62 NSCLC; 4.77% (active) in the experiment on NCI-H460 lung; -6.34% (active) with HOP-92 NSCLC; 17.5% in the experiment on A549/ATCC NSCLC. Moreover, the growth in the experiment with 786-0 renal is 19.1%; in the experiment on COLO 205 colon, 1.38% (active).

Turning to `COC1=CC(=O)OC(c2ccc(OC)cc2)C1` (centres undefined), the growth was 89.2% in the experiment on NCI-H23 lung; 110% with NCI-H226 lung; 105% in the experiment with HOP-62 NSCLC; 109% with NCI-H460 lung; 98.1% with HOP-92 NSCLC; 108% in the experiment on A549/ATCC NSCLC. Also, the growth was 109% in the experiment on 786-0 renal and 108% with COLO 205 colon.

On to `O=C(CSc1nccc(Nc2cccc3ccccc23)n1)c1ccc(Cl)cc1`, for which the growth in the experiment on NCI-H23 lung is 79.6%; in the experiment with NCI-H226 lung, 84.8%; with HOP-62 NSCLC, 81.9%; in the experiment with NCI-H460 lung it was 99.5%; with HOP-92 NSCLC, 82.5%; with A549/ATCC NSCLC it was 87.7%. For the same molecule, the values for the growth with 786-0 renal and with COLO 205 colon were 102% and 108%, respectively.

Turning to `COc1cccc(CNc2cccc3cn[nH]c23)c1O`, the growth was 94.9% in the experiment on NCI-H23 lung; 87.6% with NCI-H226 lung; 95.3% in the experiment on HOP-62 NSCLC; 111% in the experiment with NCI-H460 lung; 72.3% in the experiment with HOP-92 NSCLC; 86.3% in the experiment on NCI-H522 lung. In addition, the growth in the experiment with A549/ATCC NSCLC is 90.6%; in the experiment with 786-0 renal, 105%; in the experiment on COLO 205 colon, 110%.

On to `Nc1nc(Cn2c(-c3nonc3N)nc3ccccc32)nc(N2CCCCC2)n1`, for which the growth with NCI-H23 lung was 90.5%; in the experiment on NCI-H226 lung, 94.4%; with HOP-62 NSCLC, 91.7%; with NCI-H460 lung, 99.4%; in the experiment with HOP-92 NSCLC, 82.3%; in the experiment on A549/ATCC NSCLC, 93.1%. In addition, the growth with 786-0 renal is 92%; in the experiment with COLO 205 colon it was 94.4%.

`COc1ccc2c(c1)C(CC(=O)NN)CCC2` (centres undefined): the growth in the experiment on NCI-H23 lung is 92.7%; in the experiment with NCI-H226 lung, 101%; with HOP-62 NSCLC, 106%; in the experiment with NCI-H460 lung it was 109%; in the experiment with HOP-92 NSCLC, 93.7%; in the experiment with A549/ATCC NSCLC, 93.4%. Further, the growth in the experiment on 786-0 renal was 109%; in the experiment on COLO 205 colon it was 113%.

In the case of `CCN(CC)CCN1c2nc3ccccc3cc2Sc2cc3ccccc3nc21`, the growth in the experiment with NCI-H23 lung is -5.59% (active); in the experiment on NCI-H226 lung, -10.6% (active); in the experiment with HOP-62 NSCLC, 12.8%; in the experiment with NCI-H460 lung, -95.2% (active); in the experiment with HOP-92 NSCLC, -12.9% (active); with NCI-H522 lung it was -69.4% (active). Besides, the growth with 786-0 renal was -40% (active); with COLO 205 colon, -73.9% (active).

Regarding `O=C(O)c1cc([N+](=O)[O-])ccc1Oc1ccccc1`, the growth was 101% in the experiment with NCI-H23 lung; 98.6% in the experiment on NCI-H226 lung; 101% in the experiment on HOP-62 NSCLC; 105% in the experiment with NCI-H460 lung; 65.8% in the experiment with HOP-92 NSCLC; 99.7% with A549/ATCC NSCLC. For the same molecule, the growth in the experiment with 786-0 renal and in the experiment with COLO 205 colon was 104% each time.
